From PubChem
In the library only some 1.6% were active in any assay of this set; here they are far more common.
KCNQ2 inh: inhibitors of rat KCNQ2 potassium channel; actives 1.1% (n = 310,000); O88943; B-score at 10 µM; CHO-K1 KCNQ2, FluxOR thallium flux, 20 min; stronger effect = lower value;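 active = fluorescence ratio B-score at most minus 3 library SDs, with starting brightness B-score within 2 library SDs, cut at about -5.5 in these data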
Target sequence (O88943 whole entry, looked up): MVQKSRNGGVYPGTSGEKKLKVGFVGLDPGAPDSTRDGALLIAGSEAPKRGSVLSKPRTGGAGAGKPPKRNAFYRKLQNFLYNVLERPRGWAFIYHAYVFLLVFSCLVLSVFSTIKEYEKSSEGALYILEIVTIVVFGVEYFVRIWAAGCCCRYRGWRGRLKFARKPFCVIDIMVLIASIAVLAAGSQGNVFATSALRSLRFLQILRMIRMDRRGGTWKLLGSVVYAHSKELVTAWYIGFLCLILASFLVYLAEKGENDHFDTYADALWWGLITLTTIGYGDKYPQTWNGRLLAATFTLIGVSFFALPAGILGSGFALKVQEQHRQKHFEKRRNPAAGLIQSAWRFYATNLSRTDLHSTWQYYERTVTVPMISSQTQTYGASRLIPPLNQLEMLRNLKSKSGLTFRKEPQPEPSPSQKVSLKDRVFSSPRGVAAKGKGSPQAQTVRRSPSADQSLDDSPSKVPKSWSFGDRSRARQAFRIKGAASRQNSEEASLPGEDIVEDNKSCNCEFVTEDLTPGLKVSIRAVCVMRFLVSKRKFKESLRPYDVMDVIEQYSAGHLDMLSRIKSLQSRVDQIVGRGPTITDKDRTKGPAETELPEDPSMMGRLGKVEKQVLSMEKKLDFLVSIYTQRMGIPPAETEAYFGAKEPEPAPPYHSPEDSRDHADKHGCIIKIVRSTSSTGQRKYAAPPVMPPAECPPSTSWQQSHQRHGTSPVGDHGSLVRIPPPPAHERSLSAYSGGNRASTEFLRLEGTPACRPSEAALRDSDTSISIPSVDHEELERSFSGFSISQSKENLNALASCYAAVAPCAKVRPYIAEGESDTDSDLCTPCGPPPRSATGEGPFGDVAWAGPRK
KCNQ2 enhance: potentiators of rat KCNQ2 potassium channel. O88943. CHO-K1 KCNQ2, FluxOR thallium flux fluorescence; stronger effect = higher value. B-score at 10 µM. actives 0.54% (n = 310,000). AID 2239;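 active = fluorescence ratio B-score at least 3 SD of library B-scores, with initial fluorescence B-score within 3 of them, cut at about 5.3 in these data; same plate scores as AID 2156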;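 note: B-score of peak minus minimum over baseline fluorescence ratio after K+ and Tl+ stimulus; positive B-score means potentiation of KCNQ2 with more thallium influx and brighter signal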
Numbers stand for hits; – = inactive; · = not tested or not shown.

SMILES	KCNQ2 inh	KCNQ2 enhance
CCOC(=O)c1c(NC(=O)C(Sc2ccccc2)c2ccccc2)sc(C(N)=O)c1C (stereo not drawn)	–	·
C=CCn1c(=O)c(C(=O)Nc2ccc(C)cn2)c(O)c2ccccc21	–	·
CC(=O)c1cccc(NC(=O)c2ccoc2C)c1	–	–
O=C(c1cccc(C(F)(F)F)c1)c1c[nH]c(C(=O)NCC2CCCO2)c1 (stereo not drawn)	–	·
O=C(COc1cccnc1[N+](=O)[O-])NCCc1ccc(F)cc1	–	–
CN(C)c1ccc(S(=O)(=O)N(C)C)cc1NC(=O)Cc1cccc2ccccc12	-7.47	–
Cc1ccc([N+](=O)[O-])cc1NC(=O)CSc1nnc(C)n1CC1CCCO1 (stereo not drawn)	–	–
Cc1ccc(-c2nnc(SCC(=O)NC3CCS(=O)(=O)C3)nc2-c2ccc(C)cc2)cc1 (stereo not drawn)	–	–
O=S(=O)(c1ccc(Cl)cc1)N1CCN=C1SCc1cccc(Cl)c1	–	·
OC(CNCC1CCCO1)Cn1c2ccc(Cl)cc2c2cc(Cl)ccc21 (stereo not drawn)	-7.59	–
Cc1cc(NC(=O)Nc2cccc(Cl)c2)n(-c2ccccc2)n1	–	–
O=c1c2ccccc2nc2ccc(NCc3ccco3)nn12	–	–
N#CC(c1ccccc1)(c1ncc(C(F)(F)F)cc1Cl)N1CCOCC1 (stereo not drawn)	-7	–
O=[N+]([O-])c1cc(Cl)ccc1N1CCCC1	–	–
OCC1(CCc2ccccc2)CCCN(CCCC(F)(F)F)C1 (stereo not drawn)	–	·
Cc1ccc(CC(=O)N(Cc2ccccc2)c2ccccn2)cc1	–	·
CCN(CC)C(=O)C1=C(C)Nc2nc3ccccc3n2C1c1cccc(OC)c1 (stereo not drawn)	-7.7	–
Cc1ccc(SCC(=O)Nc2ccc3c(c2)C(=O)N(C)C3=O)cc1	–	·
COc1cccc(C(=O)NNC(=O)C(=O)Nc2ccc(C)c(Cl)c2)c1	–	–
Cc1cccnc1Nc1nc(-c2ccccc2)cs1	-7.8	–
CCOC(=O)c1sc(/N=C/c2ccc(O)cc2O)cc1C	–	–
Cc1nc2cc(NCc3nc4ccccc4n3Cc3ccccc3)ccc2n1C	–	·
CN(C)c1ccc(/C=C2\N=C(C(C)(C)C)OC2=O)cc1	–	–
COC(=O)c1cc(NC(=O)c2cccc(C(F)(F)F)c2)c(=O)oc1C/C=N/OCc1cccc(Cl)c1Cl	-7.7	–
COc1cccc(NS(=O)(=O)CC23CCC(CC2=O)C3(C)C)c1 (stereo not drawn)	–	·
SMILES	KCNQ2 inh	KCNQ2 enhance
COc1ccc(NC(=O)CN(C)CC(=O)Nc2cccc(S(=O)(=O)N(C)c3ccccc3)c2)cc1	–	·
Cc1ccc(S(=O)(=O)N(CC(=O)Nc2ccccc2-c2ccccc2)c2ccc(C)cc2C)cc1	-6	–
COCCn1cnc2c(c1=O)c1nc3ccccc3nc1n2/N=C/c1cccc(OC)c1	–	·
CCCn1c(SCC(=O)Nc2ccccc2-c2ccccc2)nnc1-c1ccoc1C	-5.8	–
COc1ccc(C(=O)Nc2cccc(C)c2)cc1S(=O)(=O)N1CCOCC1	–	–
O=C(NC(=S)N1CCN(c2ccccn2)CC1)c1ccco1	–	·
O=c1c2ccccc2nc(SCc2cccc(F)c2)n1Cc1ccco1	-6.2	–
COc1ccc(N2CCN(C(=O)CN(c3ccc(OC)cc3)S(=O)(=O)c3ccccc3)CC2)cc1	–	·
O=C(CN1C(=O)C2CC=CCC2C1=O)Nc1nc2ccc(F)cc2s1 (stereo not drawn)	-6.7	–
CCCS(=O)(=O)N1CCCC(C(=O)Oc2ccc(C)c(C)c2)C1 (stereo not drawn)	–	–
O=C(N/C(=C\c1ccccc1)C(=O)N1CCN(CCO)CC1)c1ccccc1	–	·
O=C(/C=C/c1ccc2c(c1)OCO2)NCCSCc1cccc(Cl)c1	–	·
C=CCNc1nc2c(c(=O)n(C)c(=O)n2C)n1CC(=C)C	–	·
O=C(Oc1ccccc1)c1cc2ccccc2oc1=O	–	·
Cc1ccccc1Cn1c(CN2CCc3ccccc3C2)nc2c1c(=O)n(C)c(=O)n2C	-6.1	–
COCCC(=O)N1CCCC(C(=O)c2ccc(C(F)(F)F)cc2)C1 (stereo not drawn)	–	6.77
Cc1nc(Nc2cccc(C(C)O)c2)c2nnn(Cc3ccc(F)cc3)c2n1 (stereo not drawn)	–	–
Cc1cc(C)n(-c2nc3ccccc3c(=O)n2OCCOc2ccccc2)n1	-5.6	–
COc1ccc(NC(C)=O)cc1NC(=O)c1ccc2ccccc2c1	–	·
CCC(C)(C)NC(=O)C(c1ccc(C)cc1)N(CC1CCCO1)C(=O)CNC(=O)c1cccs1 (stereo not drawn)	-5.8	–
COC(=O)c1ccc(N2CCCCC2)c(N)c1	–	·
CCOC(=O)Cn1nc(C)c(NC(=O)COc2ccccc2[N+](=O)[O-])c1C	–	–
C(=C\c1ccccc1)/CSc1nnc(-c2ccncc2)n1Cc1ccco1	–	·
Cc1ccc2c(C)c(C(=O)N3CCN(c4cnccn4)CC3)oc2c1C	–	·
Cc1ccc(NC(=O)NC2=N/C(=C(/C#N)C(=O)N3CCCC3)c3ccccc32)cc1	-6.98	–
